In all, about 8,300 sequences were measured (“log2 fold change of degron read counts, EGFP-low vs EGFP+ sorted cells (limma voom), compound-induced degradation”: median about -1.1, highest 2% from about 3.2 on). The sample as a whole holds a higher share of the highest values than the screen did.
T1: CRBN, Q96SW2
T1 chain: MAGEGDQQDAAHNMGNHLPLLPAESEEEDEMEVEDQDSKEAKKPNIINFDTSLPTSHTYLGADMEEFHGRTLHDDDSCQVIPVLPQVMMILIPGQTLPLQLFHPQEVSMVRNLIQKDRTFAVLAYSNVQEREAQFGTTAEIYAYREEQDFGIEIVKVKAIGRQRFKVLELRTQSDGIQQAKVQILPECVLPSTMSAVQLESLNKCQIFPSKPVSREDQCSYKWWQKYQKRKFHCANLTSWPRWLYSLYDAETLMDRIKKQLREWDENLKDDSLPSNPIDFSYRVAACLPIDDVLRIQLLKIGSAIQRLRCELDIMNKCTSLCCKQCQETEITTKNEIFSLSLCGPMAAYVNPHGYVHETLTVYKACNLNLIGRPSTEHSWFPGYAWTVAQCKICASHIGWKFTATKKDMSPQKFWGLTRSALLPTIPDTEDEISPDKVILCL


Target: T1, CRBN, Q96SW2
Test: log2 fold change of degron read counts, EGFP-low vs EGFP+ sorted cells (limma voom), compound-induced degradation; higher = more compound-induced degradation of the degron-EGFP fusion; degrons are variants of IKZF1/3 zinc finger 2; compound dose not given here
Conditions: Jurkat, 18 h
[1] = compound: compound 19 (5-tert-butyl-thalidomide)
[2] = compound: compound 22 (5-morpholino-thalidomide)
[3] = compound: compound 33 (diphenyl IMiD analogue)
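Further: pooled lentiviral library of zinc finger degron-EGFP fusions in mCherry-positive Jurkat cells, FACS-sorted after compound exposure, with degron abundance counted by next-generation sequencing.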

| Sequence | log2 fold change of degron read counts [1] | log2 fold change of degron read counts [2] | log2 fold change of degron read counts [3] | log2 fold change of degron read counts (compound: thalidomide) |
| --- | --- | --- | --- | --- |
| FICEICGRIFTQKGNLLRHIKL [46F_47I_49E_50I_52G_53R_54I_55F_67L_, Q9UKT9] | -1.03 | -1.63 | 0.139 | -0.162 |
| FLCEICGRAFTQKGNLLRHIKL [46F_47L_49E_50I_52G_53R_54A_55F_67L_, Q9UKT9] | -1.9 | -2.56 | -1.36 | -1.22 |
| LRCEICGFICTQKGNLLRHIKL [46L_47R_49E_50I_52G_53F_54I_55C_67L_, Q9UKT9] | -0.547 | -1.4 | 0.271 | 0.795 |
| FVCEICGRRFTQKGNLLRHIKL [46F_47V_49E_50I_52G_53R_54R_55F_67L_, Q9UKT9] | -1.38 | -0.295 | -0.924 | 1.44 |
| LWCPICGFICTQKGNLLRHIKL [46L_47W_49P_50I_52G_53F_54I_55C_67L_, Q9UKT9] | 2.27 | 2.7 | 2.35 | 1.24 |
| FNCEQCGAQFTQKGNLLRHIKL [46F_47N_49E_50Q_52G_53A_54Q_55F_67L_, Q9UKT9] | -1.51 | -2.31 | -2.13 | -2.22 |
| LTCNQCGFMCTQKGNLLRHIKL [46L_47T_49N_50Q_52G_53F_54M_55C_67L_, Q9UKT9] | -2.05 | -1.99 | -2.04 | -1.23 |
| FFCNQCGAKFTQKGNLLRHIKL [46F_47F_49N_50Q_52G_53A_54K_55F_67L_, Q9UKT9] | -0.805 | -0.929 | -1.59 | -1.91 |
| FDCNVCGAPFTQKGNLLRHIKL [46F_47D_49N_50V_52G_53A_54P_55F_67L_, Q9UKT9] | -1.08 | -1.02 | -1.22 | -0.873 |
| LMCEICGFRCTQKGNLLRHIKL [46L_47M_49E_50I_52G_53F_54R_55C_67L_, Q9UKT9] | 0.992 | 0.81 | 2.15 | 2.41 |
| LTCEICGFRCTQKGNLLRHIKL [46L_47T_49E_50I_52G_53F_54R_55C_67L_, Q9UKT9] | 1.66 | 2.1 | 1.15 | 2.73 |
| LCCEICGFRCTQKGNLLRHIKL [46L_47C_49E_50I_52G_53F_54R_55C_67L_, Q9UKT9] | 2.36 | 2.33 | 1.37 | 2.65 |
| LSCEICGFRCTQKGNLLRHIKL [46L_47S_49E_50I_52G_53F_54R_55C_67L_, Q9UKT9] | 2.82 | 2.76 | 0.517 | 1.83 |
| LVCEICGFRCTQKGNLLRHIKL [46L_47V_49E_50I_52G_53F_54R_55C_67L_, Q9UKT9] | 2.5 | 2.55 | 1.39 | 3.28 |
| LGCEICGFRCTQKGNLLRHIKL [46L_47G_49E_50I_52G_53F_54R_55C_67L_, Q9UKT9] | 2.14 | 1.52 | -0.383 | 0.468 |
| LHCEICGFRCTQKGNLLRHIKL [46L_47H_49E_50I_52G_53F_54R_55C_67L_, Q9UKT9] | 2.71 | 2.4 | 1.3 | 1.88 |
| LNCEICGFRCTQKGNLLRHIKL [46L_47N_49E_50I_52G_53F_54R_55C_67L_, Q9UKT9] | 1.31 | 0.0636 | -0.877 | 0.378 |
| LDCEICGFRCTQKGNLLRHIKL [46L_47D_49E_50I_52G_53F_54R_55C_67L_, Q9UKT9] | 0.949 | -0.499 | -0.616 | 0.426 |
| LWCEICGFRCTQKGNLLRHIKL [46L_47W_49E_50I_52G_53F_54R_55C_67L_, Q9UKT9] | 3.39 | 3.5 | 2.48 | 1.8 |
| LYCEICGFRCTQKGNLLRHIKL [46L_47Y_49E_50I_52G_53F_54R_55C_67L_, Q9UKT9] | 3.55 | 3.9 | 2.17 | 1.9 |
| LACEICGFRCTQKGNLLRHIKL [46L_47A_49E_50I_52G_53F_54R_55C_67L_, Q9UKT9] | 3.5 | 2.79 | 0.159 | 1.41 |
| FQCNQCGREFTQKGNLLRHIKL [46F_47Q_49N_50Q_52G_53R_54E_55F_67L_, Q9UKT9] | -3.47 | -3.04 | -3.68 | -2.95 |
| FDCEQCGACFTQKGNLLRHIKL [46F_47D_49E_50Q_52G_53A_54C_55F_67L_, Q9UKT9] | -1.94 | -2.86 | -2.08 | -2.3 |
| FGCDICGAAFTQKGNLLRHIKL [46F_47G_49D_50I_52G_53A_54A_55F_67L_, Q9UKT9] | 1.51 | 0.584 | 0.961 | -0.234 |
| LLCPICGFPCTQKGNLLRHIKL [46L_47L_49P_50I_52G_53F_54P_55C_67L_, Q9UKT9] | -0.669 | 1.1 | 1.61 | 2.14 |
| FDCNQCGATFTQKGNLLRHIKL [46F_47D_49N_50Q_52G_53A_54T_55F_67L_, Q9UKT9] | -2.56 | -3.15 | -3.02 | -2.62 |
| FWCPICGHRFTQKGNLLRHIKL [46F_47W_49P_50I_52G_53H_54R_55F_67L_, Q9UKT9] | -0.606 | 0.31 | -0.595 | -0.478 |
| LACNQCGFFCTQKGNLLRHIKL [46L_47A_49N_50Q_52G_53F_54F_55C_67L_, Q9UKT9] | -0.913 | -1.22 | -1.37 | -0.847 |
